Results reported in the supplement of paper PMC4466140.

Each binder was assayed against SpBzz1-D2 (assay: SPOT peptide array binding signal intensity (averaged, normalized) (arbitrary units (background-subtracted, floor 0; scale differs between SH3 domains)); higher = stronger binding of the SH3 domain to the peptide).
Description: (§1)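 GST-tagged SH3 domains from S. cerevisiae (Sc), A. gossypii (Ag), C. albicans (Ca) and S. pombe (Sp) were incubated at 10 ug/ml overnight at 4 C on cellulose SPOT membranes carrying 292 synthetic 15-mer peptides mined from the S. cerevisiae proteome (cysteines replaced by serines). Binding was detected with anti-GST antibody, HRP secondary and chemiluminescence, quantified with Genespotter, and reported as normalized spot intensities averaged over biological replicates.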

**Q.** For LLIRWLILMPLVGSR, which “SPOT peptide array binding signal intensity” value is on record?
**A.** Its value is 13.5.

Each binder was assayed against SpCyk3 in the same assay as above.
Description: as §1

**Q.** With LLIRWLILMPLVGSR as the binder, how does the “SPOT peptide array binding signal intensity” value read?
**A.** The value was 25.

These binders were tested against SpHof1 in the same assay as above.
Description: as §1

**Q.** For LLIRWLILMPLVGSR, which “SPOT peptide array binding signal intensity” value is on record?
**A.** The value was 306.

What follows are binders tested against SpHof1-2 in the same assay as above.
Description: as §1

**Q.** How did the “SPOT peptide array binding signal intensity” value turn out when LLIRWLILMPLVGSR was run?
**A.** Its value is 75.2.

Each binder was assayed against SpHof1-3 in the same assay as above.
Description: as §1

**Q.** How did the “SPOT peptide array binding signal intensity” value turn out when LLIRWLILMPLVGSR was run?
**A.** Its value is 2420.

Each binder was assayed against SpHse1 in the same assay as above.
Description: as §1

**Q.** How did the “SPOT peptide array binding signal intensity” value turn out when LLIRWLILMPLVGSR was run?
**A.** The value was 2700.

The binders below were run against SpLsb1 in the same assay as above.
Description: as §1

**Q.** With LLIRWLILMPLVGSR as the binder, how does the “SPOT peptide array binding signal intensity” value read?
**A.** The value was 2.

The binders below were run against SpLsb4 in the same assay as above.
Description: as §1

**Q.** With LLIRWLILMPLVGSR as the binder, how does the “SPOT peptide array binding signal intensity” value read?
**A.** The value was 341.

These binders were tested against SpMyo1 in the same assay as above.
Description: as §1

**Q.** LLIRWLILMPLVGSR was tested. Which “SPOT peptide array binding signal intensity” value did it give?
**A.** The value was 18.

What follows are binders tested against SpNbp2 in the same assay as above.
Description: as §1

**Q.** With LLIRWLILMPLVGSR as the binder, how does the “SPOT peptide array binding signal intensity” value read?
**A.** Its value is 1450.

The binders below were run against SpPex13 in the same assay as above.
Description: as §1

**Q.** Which “SPOT peptide array binding signal intensity” value does the source give for LLIRWLILMPLVGSR here?
**A.** Its value is 232.

These binders were tested against SpRvs167 in the same assay as above.
Description: as §1

**Q.** How did the “SPOT peptide array binding signal intensity” value turn out when LLIRWLILMPLVGSR was run?
**A.** Its value is 37.7.

What follows are binders tested against SpSla1-D1-D2 in the same assay as above.
Description: as §1

**Q.** For LLIRWLILMPLVGSR, which “SPOT peptide array binding signal intensity” value is on record?
**A.** Its value is at most 0.

The binders below were run against SpSla1-D3 in the same assay as above.
Description: as §1

**Q.** Which “SPOT peptide array binding signal intensity” value does the source give for LLIRWLILMPLVGSR here?
**A.** Its value is 120.

Each binder was assayed against AgAbp1 in the same assay as above.
Description: as §1

**Q.** Which “SPOT peptide array binding signal intensity” value does the source give for QTMRQAPKRPDADVA here?
**A.** Its value is 17.

These binders were tested against AgBbc1 in the same assay as above.
Description: as §1

**Q.** Which “SPOT peptide array binding signal intensity” value does the source give for QTMRQAPKRPDADVA here?
**A.** The value was 170.

Each binder was assayed against AgBem1-D1 in the same assay as above.
Description: as §1

**Q.** How did the “SPOT peptide array binding signal intensity” value turn out when QTMRQAPKRPDADVA was run?
**A.** The value was 369.

Each binder was assayed against AgBzz1-D1 in the same assay as above.
Description: as §1

**Q.** Which “SPOT peptide array binding signal intensity” value does the source give for QTMRQAPKRPDADVA here?
**A.** The value was 11.

These binders were tested against AgBzz1-D2 in the same assay as above.
Description: as §1

**Q.** For QTMRQAPKRPDADVA, which “SPOT peptide array binding signal intensity” value is on record?
**A.** The value was 10.

The binders below were run against AgCyk3 in the same assay as above.
Description: as §1

**Q.** For QTMRQAPKRPDADVA, which “SPOT peptide array binding signal intensity” value is on record?
**A.** Its value is at most 0.

The binders below were run against AgFus1 in the same assay as above.
Description: as §1

**Q.** With QTMRQAPKRPDADVA as the binder, how does the “SPOT peptide array binding signal intensity” value read?
**A.** The value was 728.

The binders below were run against AgHof1 in the same assay as above.
Description: as §1

**Q.** Which “SPOT peptide array binding signal intensity” value does the source give for QTMRQAPKRPDADVA here?
**A.** Its value is 9.

These binders were tested against AgHse1 in the same assay as above.
Description: as §1

**Q.** With QTMRQAPKRPDADVA as the binder, how does the “SPOT peptide array binding signal intensity” value read?
**A.** The value was 132.

Each binder was assayed against AgLsb1 in the same assay as above.
Description: as §1

**Q.** With QTMRQAPKRPDADVA as the binder, how does the “SPOT peptide array binding signal intensity” value read?
**A.** The value was 48.8.

Each binder was assayed against AgLsb4 in the same assay as above.
Description: as §1

**Q.** How did the “SPOT peptide array binding signal intensity” value turn out when QTMRQAPKRPDADVA was run?
**A.** Its value is 36.

The binders below were run against AgMyo5 in the same assay as above.
Description: as §1

**Q.** Which “SPOT peptide array binding signal intensity” value does the source give for QTMRQAPKRPDADVA here?
**A.** Its value is 18.8.

Each binder was assayed against AgNbp2 in the same assay as above.
Description: as §1

**Q.** Which “SPOT peptide array binding signal intensity” value does the source give for QTMRQAPKRPDADVA here?
**A.** Its value is 2740.

These binders were tested against AgRvs167 in the same assay as above.
Description: as §1

**Q.** With QTMRQAPKRPDADVA as the binder, how does the “SPOT peptide array binding signal intensity” value read?
**A.** Its value is 20.3.

These binders were tested against AgSho1 in the same assay as above.
Description: as §1

**Q.** For QTMRQAPKRPDADVA, which “SPOT peptide array binding signal intensity” value is on record?
**A.** The value was 684.

What follows are binders tested against AgSla1-D1-D2 in the same assay as above.
Description: as §1

**Q.** For QTMRQAPKRPDADVA, which “SPOT peptide array binding signal intensity” value is on record?
**A.** The value was 9.

Each binder was assayed against AgSla1-D3 in the same assay as above.
Description: as §1

**Q.** How did the “SPOT peptide array binding signal intensity” value turn out when QTMRQAPKRPDADVA was run?
**A.** The value was 14.8.

Each binder was assayed against CaAbp1-D1 in the same assay as above.
Description: as §1

**Q.** Which “SPOT peptide array binding signal intensity” value does the source give for QTMRQAPKRPDADVA here?
**A.** Its value is 144.

The binders below were run against CaAbp1-D2 in the same assay as above.
Description: as §1

**Q.** With QTMRQAPKRPDADVA as the binder, how does the “SPOT peptide array binding signal intensity” value read?
**A.** The value was 292.

These binders were tested against CaBbc1 in the same assay as above.
Description: as §1

**Q.** How did the “SPOT peptide array binding signal intensity” value turn out when QTMRQAPKRPDADVA was run?
**A.** The value was 942.

These binders were tested against CaBem1-D1 in the same assay as above.
Description: as §1

**Q.** Which “SPOT peptide array binding signal intensity” value does the source give for QTMRQAPKRPDADVA here?
**A.** The value was 565.

These binders were tested against CaBzz1-D1 in the same assay as above.
Description: as §1

**Q.** With QTMRQAPKRPDADVA as the binder, how does the “SPOT peptide array binding signal intensity” value read?
**A.** The value was 458.

Each binder was assayed against CaBzz1-D2 in the same assay as above.
Description: as §1

**Q.** For QTMRQAPKRPDADVA, which “SPOT peptide array binding signal intensity” value is on record?
**A.** Its value is 286.

The binders below were run against CaCyk3 in the same assay as above.
Description: as §1

**Q.** For QTMRQAPKRPDADVA, which “SPOT peptide array binding signal intensity” value is on record?
**A.** Its value is 35.

These binders were tested against CaFus1 in the same assay as above.
Description: as §1

**Q.** For QTMRQAPKRPDADVA, which “SPOT peptide array binding signal intensity” value is on record?
**A.** The value was 1110.

These binders were tested against CaHof1 in the same assay as above.
Description: as §1

**Q.** With QTMRQAPKRPDADVA as the binder, how does the “SPOT peptide array binding signal intensity” value read?
**A.** Its value is 1.

These binders were tested against CaHse1 in the same assay as above.
Description: as §1

**Q.** For QTMRQAPKRPDADVA, which “SPOT peptide array binding signal intensity” value is on record?
**A.** The value was 146.

What follows are binders tested against CaLsb1 in the same assay as above.
Description: as §1

**Q.** QTMRQAPKRPDADVA was tested. Which “SPOT peptide array binding signal intensity” value did it give?
**A.** The value was 18.2.

The binders below were run against CaLsb4 in the same assay as above.
Description: as §1

**Q.** With QTMRQAPKRPDADVA as the binder, how does the “SPOT peptide array binding signal intensity” value read?
**A.** Its value is 910.

What follows are binders tested against CaMyo5 in the same assay as above.
Description: as §1

**Q.** QTMRQAPKRPDADVA was tested. Which “SPOT peptide array binding signal intensity” value did it give?
**A.** Its value is 56.2.
